Measurements published in PubChem BioAssay AID1565 (Sanford-Burnham Center for Chemical Genomics, 2009).
The whole screen tested about 290,000 compounds, of which about 3,200 (1.1%) were called active. Rule as the data show it: active = inhibition above about 60%; inactive = the rest. This excerpt belongs to a sample that is enriched for actives.

molecular target: Phosphoethanolamine/phosphocholine phosphatase (Homo sapiens) (UniProt Q8TCT1); experiment: PubChem AID 1565; details: recombinant PHOSPHO1, absorbance phosphatase assay; at 13.3 µM; stronger effect = higher value
Sequence (Q8TCT1 whole entry, looked up): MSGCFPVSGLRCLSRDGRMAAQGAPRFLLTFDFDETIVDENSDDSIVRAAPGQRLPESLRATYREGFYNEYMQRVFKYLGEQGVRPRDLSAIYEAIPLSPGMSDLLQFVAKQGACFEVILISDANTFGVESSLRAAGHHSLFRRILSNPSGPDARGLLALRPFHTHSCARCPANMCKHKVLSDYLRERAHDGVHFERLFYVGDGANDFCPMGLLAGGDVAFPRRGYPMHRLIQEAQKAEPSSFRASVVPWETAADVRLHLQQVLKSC

Structure (SMILES) | inhibition
CCn1c(COc2ccc(OC)cc2)nnc1SCC(=O)Nc1cc(OC)ccc1OC | -14.1% (inactive)
Cc1cc(C)n2nc(SCC(N)=O)nc2n1 | 35.9% (inactive)
COc1ccc(CCNC(=O)CN(C)S(=O)(=O)c2ccc3nc(C)sc3c2)cc1OC | 3.8% (inactive)
Cc1ccc(CNC(=O)C2(C(F)(F)F)C/C(=C\Cc3ccccc3)CCCO2)o1 (stereo not given) | -1.7% (inactive)
Cn1nccc1NS(=O)(=O)c1ccc(F)cc1 | 69.9% (active)
O=C(CSc1nnc(-c2cccnc2)n1CCc1ccccc1)NCc1ccccc1 | 1.5% (inactive)
Cn1c(SCc2ccc(F)cc2)nnc1-c1ccncc1 | 35.1% (inactive)
CCOc1ccccc1Nc1nnc(SCc2ccc(C(=O)OC)o2)s1 | 48.3% (inactive)
Nc1nc(-c2ccccc2)cc(-c2ccccc2)n1 | 19.2% (inactive)
O=C(NCCOc1cccnc1)c1ccc(OC2CCN(Cc3ccccn3)CC2)cc1 | 13.7% (inactive)
S=c1[nH]ccn1-c1ccc(Cl)cc1 | -13% (inactive)
COc1ccc(NS(=O)(=O)c2ccc(NC(=S)NC(=O)CC(C)C)cc2)cc1 | -49.5% (inactive)
CCOc1ccc(/C(O)=C2\C(=O)C(=O)N(c3ccc(OC)cc3)C2c2ccccc2[N+](=O)[O-])cc1 (stereo not given) | 60.8% (active)
N#Cc1c(-c2ccccc2)cc(-c2ccccc2)nc1SCC(=O)O | -12.1% (inactive)
CCN(c1cccc(C)c1)S(=O)(=O)c1ccc(-c2coc(C)n2)cc1 | -0.1% (inactive)
Cc1ccc(C)c(S(=O)(=O)Nc2cccc(-n3cnnn3)c2)c1 | 34.8% (inactive)
Cn1c(-c2ccc(F)cc2)cnc1SCC(=O)NCc1ccco1 | 65.2% (active)
CCCCC(=O)Nc1nc(C)c(-c2csc(Nc3ccc(Cl)cc3)n2)s1 | 28.7% (inactive)
CC1CCN(C(=S)NC(=O)c2ccccc2Br)CC1 | 17.4% (inactive)
COc1cc(/C=N/n2c(C)n[nH]c2=S)ccc1OCc1ccccc1 | 69.1% (active)
COc1ccc(OC)c(CNC(=O)Cn2nc(C)c3c(C)n(-c4ccc(C)cc4)nc3c2=O)c1 | 24% (inactive)
Cc1c(C(=O)NCC(c2ccco2)N2CCCC2)oc2ccc(Cl)cc12 (stereo not given) | 7% (inactive)
C=CCn1c(SCc2c(C(=O)OC)sc(N)c2C(=O)OC)nnc1-c1ccc(Cl)cc1 | 60.1% (active)
COc1cccc(NC(C)=[N+](C)CCNS(=O)(=O)c2ccc(Cl)cc2)c1 | -9% (inactive)

Structure (SMILES) | inhibition
Cc1noc(C)c1CSCC(=O)N(CCC(C)C)c1c(N)n(Cc2ccccc2)c(=O)[nH]c1=O | 9.8% (inactive)
COc1ccc(S(=O)(=O)NNC(=O)Nc2ccc(C)cc2)c(OC)c1 | 21.8% (inactive)
COc1ccc(N2C(=O)CC(Sc3n[nH]c(-c4ccc(C)cc4)n3)C2=O)cc1 (stereo not given) | 10.2% (inactive)
COc1ccc(C2CC(=O)NC(=O)C2)cc1 | 22.9% (inactive)
CCN(CC(=O)NCc1cccs1)C(=O)c1ccccc1F | 16.3% (inactive)
COc1ccc(Cl)cc1NC(=O)CN1CCN(C(=O)N2CCOCC2)CC1 | 4.5% (inactive)
Cc1c(Cl)cnc(NC(=O)COC(=O)c2ccc(S(=O)(=O)NCc3ccco3)cc2)c1Cl | -11.7% (inactive)
Cc1cccc(NS(=O)(=O)c2ccc(-c3cnc(C4CC4)o3)cc2)c1 | 36.8% (inactive)
CCOC(=O)C1=C(CN2CCc3ccccc32)NC(=O)NC1c1ccc(Cl)cc1 (stereo not given) | 18.7% (inactive)
CNC(=O)c1ccc(NC(=O)c2cccc(C(F)(F)F)c2)cc1 | 47.6% (inactive)
COC(=O)c1cc(C(=O)NC(C)C2CC3CCC2C3)cc([N+](=O)[O-])c1 (stereo not given) | 26.5% (inactive)
Oc1c(C(c2ccccn2)N2CCOCC2)ccc2cccnc12 (stereo not given) | 92.7% (active)
CCNC(=O)Nc1ccc(S(=O)(=O)Nc2cnc(C)nc2C)cc1 | 22% (inactive)
Cc1ccc(C(=O)CSc2nnc(Cn3nnc4ccccc43)n2C)cc1 | -7.4% (inactive)
CC(=O)Nc1ccc(NC(=O)C2CCCN2S(=O)(=O)c2cccc(C(F)(F)F)c2)cc1 (stereo not given) | 24% (inactive)
Cc1onc(C(=O)NN)c1C(=O)N1CCN(C(c2ccccc2)c2ccccc2)CC1 | -25.8% (inactive)
Cn1c(=O)c2c(nc(NCCNC(=O)c3ccco3)n2Cc2ccccc2F)n(C)c1=O | 26.1% (inactive)
COc1ccccc1N1CC(C(=O)Nc2nnc(SCC(=O)NC(C)C)s2)CC1=O (stereo not given) | -84.3% (inactive)
CN(C)S(=O)(=O)c1ccc(C(=O)NCC(C)(C)N2CCOCC2)cc1 | 34.7% (inactive)
Cc1ncn(C23CC4CC(CC(O)(C4)C2)C3)n1 | 12.9% (inactive)
CCOC(=O)c1ccc(NC2Nc3cc(C)nn3S2)cc1 (stereo not given) | 62.2% (active)
O=C(CSc1nc(Nc2ccccc2)nc(N2CCOCC2)n1)Nc1cc(Cl)ccc1O | 61% (active)
COc1cccc(NCCC(=O)c2cccc([N+](=O)[O-])c2)c1 | 22.6% (inactive)
N#CCSc1nc2ccc(N3CCOCC3)cc2c(=O)n1CCc1ccccc1 | 81.7% (active)

Structure (SMILES) | inhibition
OC(CNCCc1ccc(Cl)cc1Cl)COc1ccccc1 (stereo not given) | 46.3% (inactive)
Cc1cc(C)nc(SCC(=O)c2ccc(Cl)cc2)n1 | 27% (inactive)
CCn1c(COc2c(C)cccc2C)nnc1SCc1nc2ccccc2c(=O)[nH]1 | 29.2% (inactive)
COC(=O)c1sccc1NC(=O)CC1C(=O)NCCN1C(=O)Nc1ccc(F)cc1F (stereo not given) | 31.6% (inactive)
COc1cc(CN2CCC(n3nccc3NC(=O)CCCc3ccccc3)CC2)ccc1O | -5% (inactive)
COCC1CCN(C(=O)c2ccc3oc(Cc4ccccc4)nc3c2)C1 (stereo not given) | 27.6% (inactive)
CC(C)c1ccc(S(=O)(=O)N2CCN(C(=O)c3ccc(N4CCCC4)c([N+](=O)[O-])c3)CC2)cc1 | 14.7% (inactive)
CCCC(C)c1nnc(NC(=O)C2CC(=O)N(c3ccc(OCC)cc3)C2)s1 (stereo not given) | 36.2% (inactive)
O=C(CSc1nnc(-c2c[nH]c3ccccc23)n1-c1ccc(F)cc1)NCc1ccco1 | 9.8% (inactive)
Oc1ccccc1CN1CCN(C(c2ccccc2)c2ccccc2)CC1 | 34.3% (inactive)
COCCOC(=O)c1sc(=S)n(CCOC)c1N | 76.4% (active)
COc1ccc(OC)c(-n2nnnc2SCC(=O)Nc2cc(C)ccc2OC)c1 | -22.4% (inactive)
COc1ccc(-c2nnc(SCC(=O)c3cccs3)o2)c(OC)c1 | 28.9% (inactive)
NS(=O)(=O)c1ccc(CCNC(=S)Nc2ccc(S(N)(=O)=O)cc2)cc1 | 78.5% (active)
Fc1cccc(Cc2noc(CN3CCN(c4cnccn4)CC3)n2)c1 | 62.8% (active)
N#Cc1c(N2CCCCC2)nc(N)c2c(N)nc(SCC(=O)O)cc12 | 60.8% (active)
COc1cccc(/C=N/Nc2ncc(C(F)(F)F)cc2Cl)c1O | -8.9% (inactive)
COc1cccc(CNC(=O)c2cccnc2Sc2ccc(Cl)cc2)c1 | 23.3% (inactive)
Cc1ccc(OCCCC(=O)NC(C)c2ccccc2)c(C)c1 (stereo not given) | 48.4% (inactive)
CCn1c(Cc2ccccc2)nnc1SCc1nc2ccccc2c(=O)[nH]1 | 6.3% (inactive)
Cc1cc(NC(=O)Nc2c[nH]c(=O)[nH]c2=O)ccc1Br | 32.6% (inactive)
CC(=O)c1cc(C#N)c(SCC(=O)C(C)(C)C)nc1C | 75.8% (active)
COc1cccc(CNS(=O)(=O)c2cc3c(cc2C)n(C)c(=O)c(=O)n3C)c1 | -3.5% (inactive)
Cc1cc(C(=O)CSc2nc(N)cc(=O)[nH]2)c(C)n1Cc1ccco1 | 14.9% (inactive)

Structure (SMILES) | inhibition
CCc1ccc(OCC2c3cc(OC)c(OC)cc3CCN2C(C)=O)cc1 (stereo not given) | 42% (inactive)
Cc1ccc(N2C(=O)CC(Sc3ncn[nH]3)C2=O)cc1 (stereo not given) | 105% (active)
CSCCC(NC(=O)c1ccco1)C(=O)OCC(=O)Nc1ncc(Cl)c(C)c1Cl (stereo not given) | 63.8% (active)
Cc1ccc(Nc2nc(-c3sc(NC(=O)c4ccccc4)nc3C)cs2)cc1 | 37.9% (inactive)
COc1ccccc1OCCNC(=O)CCNC(=O)c1ccccc1Cl | 23.8% (inactive)
CCCn1c(C2CCCN2c2nc(-c3ccc(OC)cc3)cs2)nc2ccccc21 (stereo not given) | -1.7% (inactive)
O=C(NNS(=O)(=O)c1ccc(F)cc1)C1CCCCC1 | 18.4% (inactive)
CCOC(=O)c1c(C)n(C)c2ccc(OC)c(NC(=O)CN3CCC4(CC3)OCCO4)c12 | 96.8% (active)
COC(=O)C1=C(C)NC(=O)/C1=C/c1ccc(CNS(=O)(=O)c2ccc(C)cc2)o1 | 41.2% (inactive)
COc1ccc(OC)c(C(C)NC(=S)Nc2ccc(S(=O)(=O)Nc3ncccn3)cc2)c1 (stereo not given) | 62.4% (active)
Cc1cc(C)nc(NC(=O)C(C)N2C(=O)c3ccccc3C2=O)n1 (stereo not given) | -12.8% (inactive)
CC1CCC(NC(=O)CN(C)S(=O)(=O)c2ccc3c(c2)c(=O)n(C)c(=O)n3C)CC1 (stereo not given) | 58.3% (inactive)
Cc1ccc(S(=O)Cc2ccc(C(=O)N3CCN(C4CCCCC4)CC3)o2)cc1 (stereo not given) | 26.1% (inactive)
Cc1ccc(NC(=O)CN2C(=O)NC(C)(c3ccc(Cl)cc3)C2=O)c(Br)c1 (stereo not given) | 27.9% (inactive)
O=c1c(-c2ccccc2Cl)c[nH]n1-c1ccccc1 | 31.3% (inactive)
Cn1c(Cn2nnc3ccccc32)nnc1SCC(=O)c1ccccc1F | 68.8% (active)
O=C(CNc1cccc(S(=O)(=O)N2CCCCC2)c1)Nc1ccccc1F | 42.8% (inactive)
CCOC(=O)c1sc(=S)n2c1[nH]c(=O)c1ccc(C(=O)OC)cc12 | 98.7% (active)
Cc1cccc(NC(=O)c2cccc(C(F)(F)F)c2)c1 | 66.2% (active)
CC(=O)c1cc(C#N)c(SCC(=O)Nc2nccs2)nc1C | 28.8% (inactive)
COc1ccccc1C(=O)Nc1ccnn1C1CCN(Cc2cnn(C)c2)CC1 | 38.1% (inactive)
Cc1cccc(C)c1NC(=O)C(Cl)C(=O)c1ccccc1 (stereo not given) | 20% (inactive)
Cc1cc(CNC(=O)c2cccc([N+](=O)[O-])c2)c2ccccc2n1 | -3% (inactive)
